Where a name gives a salt, the structure may show the parent alone.
Tests used:
Details in all cases: incubation time: 27 h, anaerobic, 37 °C;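 for the amine columns active = adjusted P below 0.05 in both replicates with a change the same way and a mean fold change under 0.8 or over 1.25; inactive = the rest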
[1] = tested on: Clostridium sporogenes DSM 1664; test: growth (OD595) fold change vs plate DMSO controls (fold change (ratio)); higher = more growth
Procedure, shortened: (§1)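 Shaken 96-well cultures in mGAM, grown anaerobically for 27 h at 37 °C, were read at 595 nm. OD came from blank-subtracted readings, corrected for background with 20 µM compound solutions in water and scaled by a calibration factor of 5. Growth is the fold change versus the plate's median DMSO control. Values average 2 biological replicates, and any fold change above 1.5 is NA.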

Escherichia coli IAI1 [2] = test: as above
Procedure, shortened: as §1

[3] = tested on: Klebsiella aerogenes DSM 30053; test: as above
Procedure, shortened: as §1

[4] = tested on: Ruminococcus gnavus DSM 108212; test: as above
Procedure, shortened: as §1

[5] = tested on: Klebsiella aerogenes DSM 30053; test: fold change of Histamine concentration vs plate DMSO controls (fold change (ratio)); higher = more amine produced, active = hit call of the paper (significant change in both replicates, either direction)
Procedure, shortened: (§2)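 Amine values are fold changes relative to DMSO-only wells on the same plate. They derive from 27 h, 37 °C anaerobic mGAM cultures of four gut bacterial strains in 80 µL wells, dosed at 20 µM final, or 50 µM final for sweeteners. Extraction of the whole culture, LC–triple-quadrupole MS in dynamic MRM mode, external calibration curves and within-batch drift correction were used, with 2 biological replicates averaged.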

[6] = tested on: Clostridium sporogenes DSM 1664; test: fold change of Tryptamine concentration vs plate DMSO controls (fold change (ratio)); higher = more amine produced, active = hit call of the paper (significant change in both replicates, either direction)
Procedure, shortened: as §2

[7] = tested on: Ruminococcus gnavus DSM 108212; test: as above
Procedure, shortened: as §2

Escherichia coli IAI1 [8] = test: fold change of Putrescine concentration vs plate DMSO controls (fold change (ratio)); higher = more amine produced, active = hit call of the paper (significant change in both replicates, either direction)
Procedure, shortened: as §2

[9] = tested on: Klebsiella aerogenes DSM 30053; test: as above
Procedure, shortened: as §2

Escherichia coli IAI1 [10] = test: fold change of Cadaverine concentration vs plate DMSO controls (fold change (ratio)); higher = more amine produced, active = hit call of the paper (significant change in both replicates, either direction)
Procedure, shortened: as §2

[11] = tested on: Klebsiella aerogenes DSM 30053; test: as above
Procedure, shortened: as §2

[12] = tested on: Ruminococcus gnavus DSM 108212; test: fold change of 2-Phenylethylamine concentration vs plate DMSO controls (fold change (ratio)); higher = more amine produced, active = hit call of the paper (significant change in both replicates, either direction)
Procedure, shortened: as §2

Compound | growth [1] | growth (Escherichia coli IAI1 [2]) | growth [3] | growth [4] | fold change of Histamine concentration [5] | fold change of Tryptamine concentration [6] | fold change of Tryptamine concentration [7] | fold change of Putrescine concentration (Escherichia coli IAI1 [8]) | fold change of Putrescine concentration [9] | fold change of Cadaverine concentration (Escherichia coli IAI1 [10]) | fold change of Cadaverine concentration [11] | fold change of 2-Phenylethylamine concentration [12]
CNCCC(Oc1ccccc1OC)c1ccccc1 (stereo unspecified) [Nisoxetine hydrochloride] (20 µM) | 0.994 | 0.74 | 0.914 | 0.975 | 1.02 (inactive) | 0.993 (inactive) | 1.01 (inactive) | 0.707 (inactive) | 0.978 (inactive) | 1.18 (inactive) | 0.983 (inactive) | 0.92 (inactive)
CC(=O)CC(c1ccccc1)c1c(O)c2ccccc2oc1=O (stereo unspecified) [Warfarin] (20 µM) | 1.08 | 1.21 | 0.97 | 1.12 | 1 (inactive) | 1.05 (inactive) | 0.84 (inactive) | 1.22 (inactive) | 0.989 (inactive) | 0.958 (inactive) | 0.984 (inactive) | 0.758 (inactive)
Cn1cc(C(=O)Nc2ccccc2-c2cc(F)c(F)c(F)c2)c(C(F)F)n1 (20 µM) | 1.04 | 0.97 | 0.98 | 0.98 | 1.02 (inactive) | 1.03 (inactive) | 0.986 (inactive) | 1.02 (inactive) | 1.02 (inactive) | 1.01 (inactive) | 0.989 (inactive) | 0.966 (inactive)
O=C(Cn1cnnn1)N[C@@H]1C(=O)N2C(C(=O)O)=C(CSc3nncs3)CS[C@H]12 [Ceftezole] (20 µM) | 0 | 0.855 | 1.05 | 0.188 | 0.895 (inactive) | 0.0131 (active) | 0.114 (active) | 0.749 (inactive) | 0.967 (inactive) | 1.61 (inactive) | 1.04 (inactive) | 0.105 (active)
CCCC(=O)Nc1ncnc2c1ncn2[C@@H]1O[C@@H]2COP(=O)(O)O[C@H]2[C@H]1OC(=O)CCC [Bucladesine sodium salt] (20 µM) | 0.934 | 1.16 | 1.04 | 0.964 | 0.931 (inactive) | 0.976 (inactive) | 0.984 (inactive) | 1.06 (inactive) | 0.983 (inactive) | 1 (inactive) | 1.01 (inactive) | 0.975 (inactive)
N=C(N)N1CCc2ccccc2C1 [Debrisoquin sulfate] (20 µM) | 1.11 | 1 | 1.02 | 1.13 | 1.01 (inactive) | 1.03 (inactive) | 1.02 (inactive) | 1.03 (inactive) | 1 (inactive) | 0.999 (inactive) | 0.993 (inactive) | 1.05 (inactive)
COC(=O)C1=C(C)NC(C)=C(C(=O)OCCN2CCN(C(c3ccccc3)c3ccccc3)CC2)C1c1cccc([N+](=O)[O-])c1 (stereo unspecified) [Manidipine Dihydrochloride] (20 µM) | 0.816 | 1.01 | 1 | 0.934 | 1 (inactive) | 0.799 (inactive) | 0.848 (inactive) | 0.983 (inactive) | 1 (inactive) | 1.01 (inactive) | 0.997 (inactive) | 0.9 (inactive)
CN(C)CCC(c1ccc(Br)cc1)c1ccccn1 (stereo unspecified) [Brompheniramine maleate] (20 µM) | 0.959 | 1.17 | 1.07 | 1.17 | 0.891 (inactive) | 1.2 (inactive) | 1.1 (inactive) | 0.981 (inactive) | 0.943 (inactive) | 1.2 (inactive) | 1.03 (inactive) | 1.14 (inactive)
CC(C)(S)C(N)C(=O)O (racemic) [D,L-Penicillamine] (20 µM) | 1.05 | 1.08 | 1.02 | 0.873 | 0.909 (inactive) | 0.993 (inactive) | 0.968 (inactive) | 0.99 (inactive) | 0.954 (inactive) | 1 (inactive) | 0.974 (inactive) | 0.956 (inactive)
CCc1oc2ccccc2c1C(=O)c1ccc(O)cc1 [Benzarone] (20 µM) | 1 | 1.1 | 1.09 | 1.11 | 0.967 (inactive) | 0.933 (inactive) | 0.934 (inactive) | 1.06 (inactive) | 1 (inactive) | 1.01 (inactive) | 1.02 (inactive) | 0.956 (inactive)
CCC[C@@H]1C[C@@H](C(=O)N[C@@H]([C@H]2O[C@H](SC)[C@H](O)[C@@H](O)[C@H]2O)[C@@H](C)O)N(C)C1 [Lincomycin hydrochloride] (20 µM) | 0.767 | 0.925 | 0.981 | 0.121 | 0.952 (inactive) | 0.761 (active) | 0.129 (active) | 0.531 (inactive) | 0.682 (active) | 0.967 (inactive) | 1.02 (inactive) | 0.117 (active)
c1coc(CNc2ncnc3[nH]cnc23)c1 [Kinetin] (20 µM) | 0.818 | 1.05 | 0.962 | 0.855 | 0.974 (inactive) | 0.976 (inactive) | 1.01 (inactive) | 1.08 (inactive) | 1.01 (inactive) | 0.999 (inactive) | 1.01 (inactive) | 1.04 (inactive)
Cc1cc2cc3c(C)cc(=O)oc3c(C)c2o1 [Trioxsalen] (20 µM) | 1.03 | 1.14 | 0.991 | 1.02 | 1.08 (inactive) | 0.974 (inactive) | 0.966 (inactive) | 1.13 (inactive) | 0.997 (inactive) | 1.03 (inactive) | 0.985 (inactive) | 0.936 (inactive)
OC[C@H]1O[C@@H](O[C@@H]2[C@@H](CO)OC(O)(CO)[C@H]2O)[C@H](O)[C@@H](O)[C@H]1O (mixture of isomers) [Lactulose] (50 µM) | 1.06 | 0.906 | 1.01 | 0.977 | 1.01 (inactive) | 0.98 (inactive) | 1 (inactive) | 0.955 (inactive) | 1.02 (inactive) | 1.05 (inactive) | 0.994 (inactive) | 0.98 (inactive)
CCCCOCCOCCOCc1cc2c(cc1CCC)OCO2 (20 µM) | 1.07 | 1.02 | 1.03 | 1.09 | 0.98 (inactive) | 1.03 (inactive) | 1.04 (inactive) | 1 (inactive) | 1 (inactive) | 1.02 (inactive) | 1 (inactive) | 1.06 (inactive)
CN1CCC[C@@H]1Cc1c[nH]c2ccc(CCS(=O)(=O)c3ccccc3)cc12 [Eletriptan] (20 µM) | 0.866 | 1.04 | 0.965 | 0.979 | 1.05 (inactive) | 1.05 (inactive) | 1.02 (inactive) | 1.08 (inactive) | 0.973 (inactive) | 0.955 (inactive) | 0.994 (inactive) | 1.05 (inactive)
O=C(O)Cc1ccc(-c2ccccc2)cc1 [Felbinac] (20 µM) | 1 | 1.01 | 1.08 | 1.01 | 0.921 (inactive) | 0.994 (inactive) | 1.01 (inactive) | 1.03 (inactive) | 0.976 (inactive) | 0.989 (inactive) | 0.998 (inactive) | 1.01 (inactive)
CCN[C@H]1CN(CCCOC)S(=O)(=O)c2sc(S(N)(=O)=O)cc21 [Brinzolamide] (20 µM) | 1.17 | 1.04 | 1 | 1.04 | 1 (inactive) | 1.02 (inactive) | 0.944 (inactive) | 1.05 (inactive) | 0.989 (inactive) | 1.01 (inactive) | 1 (inactive) | 0.899 (inactive)
C#CCN(C)Cc1ccccc1 [Pargyline hydrochloride] (20 µM) | 0.983 | 0.989 | 1.03 | 0.999 | 0.983 (inactive) | 1.01 (inactive) | 1.01 (inactive) | 0.99 (inactive) | 1.01 (inactive) | 1 (inactive) | 1.01 (inactive) | 0.995 (inactive)
Cc1ccc2c(Cl)cc(Cl)c(O)c2n1 [Chlorquinaldol] (20 µM) | 0.726 | 0.915 | 0.929 | 0.448 | 1.12 (inactive) | 0.518 (active) | 0.33 (active) | 1.17 (inactive) | 1.03 (inactive) | 1.32 (inactive) | 0.978 (inactive) | 0.332 (inactive)
O=C(NCC(O)CO)c1c(I)c(C(=O)NCC(O)CO)c(I)c(N(CCO)C(=O)CO)c1I (stereo unspecified) [Ioversol] (20 µM) | 1.09 | 0.998 | 1.01 | 1.11 | 0.997 (inactive) | 1.11 (inactive) | 1.11 (inactive) | 0.923 (inactive) | 0.975 (inactive) | 0.924 (inactive) | 1.02 (inactive) | 1.12 (inactive)
CN(C)CC/C=C1/c2ccccc2COc2ccc(CC(=O)O)cc21 [Olopatadine hydrochloride] (20 µM) | 1.01 | 0.978 | 1.01 | 0.955 | 1 (inactive) | 0.968 (inactive) | 1.03 (inactive) | 1.01 (inactive) | 1 (inactive) | 0.995 (inactive) | 1 (inactive) | 1.04 (inactive)
N[C@@H](CSCCCO)C(=O)O [Fudosteine] (20 µM) | 0.96 | 1.05 | 1.01 | 1.14 | 0.977 (inactive) | 0.939 (inactive) | 1 (inactive) | 1.05 (inactive) | 1.02 (inactive) | 0.981 (inactive) | 1.01 (inactive) | 1.03 (inactive)

Source: the supplement of paper PMC12494721
